This is part of a sample that, as a whole, favours compounds with a hit. Of some 83,000 tested, about 20% had one in any assay.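 Values shown are percent growth following 48 h exposure of cells in 96-well plates to a single concentration of compound; below 10 was considered active.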
Legend:
Assay in all cases: NCI-60 one-dose screen, 48 h (100 = growth as untreated, 0 = no growth, -100 = all killed)
Settings in all cases: 10 µM unless noted
DU-145 prostate = test system: DU-145 prostate
K-562 leukemia = test system: K-562 leukemia
MALME-3M melanoma = test system: MALME-3M melanoma
MDA-MB-231 breast = test system: MDA-MB-231 breast
RXF 393 renal = test system: RXF 393 renal
SF-268 CNS = test system: SF-268 CNS
SF-295 CNS = test system: SF-295 CNS
SF-539 CNS = test system: SF-539 CNS
UACC-257 melanoma = test system: UACC-257 melanoma
M14 melanoma = test system: M14 melanoma
HCT-15 colon = test system: HCT-15 colon
HT29 colon = test system: HT29 colon
SNB-75 CNS = test system: SNB-75 CNS
SNB-19 CNS = test system: SNB-19 CNS
U251 CNS = test system: U251 CNS
PC-3 prostate = test system: PC-3 prostate
SK-MEL-5 melanoma = test system: SK-MEL-5 melanoma
UACC-62 melanoma = test system: UACC-62 melanoma
LOX IMVI melanoma = test system: LOX IMVI melanoma
SK-MEL-28 melanoma = test system: SK-MEL-28 melanoma

Measured: growth

O=C(Nc1ccc(Nc2ccncc2)cc1)c1ccc([N+](=O)[O-])cc1
inactive: DU-145 prostate 68.7% | K-562 leukemia 19.5% | MALME-3M melanoma 59.1% | MDA-MB-231 breast 93.5% | RXF 393 renal 91.6% | SF-268 CNS 91.9% | SF-295 CNS 79.6% | SF-539 CNS 88.8% | UACC-257 melanoma 96.9% | M14 melanoma 65.1% | HCT-15 colon 77.5% | HT29 colon 63.4% | SNB-75 CNS 92% | SNB-19 CNS 80.1% | U251 CNS 38% | PC-3 prostate 70% | SK-MEL-5 melanoma 73.1% | UACC-62 melanoma 15.4% | LOX IMVI melanoma 62.3% | SK-MEL-28 melanoma 84.9%

N#C/C(C(=O)c1ccccc1)=C1/C(=O)Nc2ccccc21
inactive: DU-145 prostate 105% | K-562 leukemia 88.6% | MALME-3M melanoma 108% | MDA-MB-231 breast 93.2% | RXF 393 renal 113% | SF-268 CNS 95.7% | SF-295 CNS 98.5% | SF-539 CNS 97.3% | UACC-257 melanoma 95.4% | M14 melanoma 35.6% | HCT-15 colon 106% | HT29 colon 102% | SNB-75 CNS 66.9% | SNB-19 CNS 98.8% | U251 CNS 103% | PC-3 prostate 97.6% | SK-MEL-5 melanoma 95.6% | UACC-62 melanoma 94.6% | LOX IMVI melanoma 104% | SK-MEL-28 melanoma 113%

Cc1cc(C)nc(SCC(=O)Nc2cccc(N=Cc3ccccc3O)c2)n1
inactive: DU-145 prostate 104% | K-562 leukemia 96.2% | MALME-3M melanoma 101% | MDA-MB-231 breast 89.5% | RXF 393 renal 101% | SF-268 CNS 98.7% | SF-295 CNS 102% | SF-539 CNS 100% | UACC-257 melanoma 103% | M14 melanoma 98.2% | HCT-15 colon 105% | HT29 colon 101% | SNB-75 CNS 81.9% | SNB-19 CNS 93% | U251 CNS 94.9% | PC-3 prostate 90.3% | SK-MEL-5 melanoma 103% | UACC-62 melanoma 94.1% | LOX IMVI melanoma 103% | SK-MEL-28 melanoma 106%

Reference: PubChem BioAssay (NCI)
